Results published in PubChem BioAssay AID1159580 (chemical genetic matrix, 2015).
About 2,000 (36%) of roughly 5,500 compounds were called active. Not shown: some 18% with an inconclusive outcome. Cut-off read from the data, not from the text of the source: active = normalized growth mostly below about 0.91 (no sharp cut-off); inconclusive = no clear call, values can overlap the other calls; inactive = mostly above about 0.92. This is one part of the list. Where a SMILES comes first, the peptide text is derived from it.

Assay: chemical genetic growth profiling, strain panel (AID 1159580);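 note: tested at 20 µM; growth read once vehicle control cultures reached saturation at 30 °C; 1 = growth at the plate median or of vehicle wells; lower values mean less growth of the strain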
Conditions: growth OD
[1] = S. cerevisiae deletion strains, locus YAL013W, strain DEP1, hits give low values
[2] = S. cerevisiae deletion strains, locus YBR021W, strain FUR4, hits give low values
[3] = S. cerevisiae deletion strains, locus YBR229C, strain ROT2, hits give low values
[4] = S. cerevisiae deletion strains, locus YCL029C, strain bik1, hits give low values
[5] = S. cerevisiae deletion strains, locus YDL035C, strain GPR1, hits give low values
[6] = S. cerevisiae deletion strains, locus YDL074C, strain BRE1, hits give low values
[7] = S. cerevisiae deletion strains, locus YDL101C, strain DUN1, hits give low values
[8] = S. cerevisiae deletion strains, locus YDL185W, strain tfp1, hits give low values
[9] = S. cerevisiae deletion strains, locus YDL192W, strain arf1, hits give low values
[10] = S. cerevisiae deletion strains, locus YDR101C, strain arx1, hits give low values
[11] = S. cerevisiae deletion strains, locus YDR162C, strain NBP2, hits give low values
[12] = S. cerevisiae deletion strains, locus YDR318W, strain mcm21, hits give low values
[13] = S. cerevisiae deletion strains, locus YDR388W, hits give low values
[14] = S. cerevisiae deletion strains, locus YDR502C, strain sam2, hits give low values
[15] = S. cerevisiae deletion strains, locus YEL061C, strain CIN8, hits give low values
[16] = S. cerevisiae deletion strains, locus YER110C, hits give low values
[17] = S. cerevisiae deletion strains, locus YER155C, strain BEM2, hits give low values
[18] = S. cerevisiae deletion strains, locus YER167W, strain BCK2, hits give low values
[19] = S. cerevisiae deletion strains, locus YGL078C, strain dbp3, hits give low values
[20] = S. cerevisiae deletion strains, locus YGL086W, strain mad1, hits give low values
[21] = S. cerevisiae deletion strains, locus YGL248W, strain PDE1, hits give low values
[22] = S. cerevisiae deletion strains, locus YGR135W, strain pre9, hits give low values
[23] = S. cerevisiae deletion strains, locus YGR229C, strain SMI1, hits give low values
[24] = S. cerevisiae deletion strains, locus YGR252W, strain gcn5, hits give low values
[25] = S. cerevisiae deletion strains, locus YHR030C, strain SLT2, hits give low values
[26] = S. cerevisiae deletion strains, locus YHR079C, strain IRE1 (second series), hits give low values
[27] = S. cerevisiae deletion strains, locus YHR094C, strain hxt1, hits give low values
[28] = S. cerevisiae deletion strains, locus YHR129C, strain ARP1, hits give low values
[29] = S. cerevisiae deletion strains, locus YHR200W, strain rpn10, hits give low values
[30] = S. cerevisiae deletion strains, locus YIL066C, strain RNR3, hits give low values
[31] = S. cerevisiae deletion strains, locus YIL073C, strain SPO22, hits give low values
[32] = S. cerevisiae deletion strains, locus YIR030C, strain dcg1, hits give low values
[33] = S. cerevisiae deletion strains, locus YJL095W, strain BCK1, hits give low values
[34] = S. cerevisiae deletion strains, locus YJL134W, strain LCB3, hits give low values
[35] = S. cerevisiae deletion strains, locus YJL168C, strain set2, hits give low values
[36] = S. cerevisiae deletion strains, locus YJL187C, strain SWE1 (second series), hits give low values
[37] = S. cerevisiae deletion strains, locus YJR043C, strain POL32, hits give low values
[38] = S. cerevisiae deletion strains, locus YKL009W, strain mrt4, hits give low values
[39] = S. cerevisiae deletion strains, locus YKL068W, hits give low values
[40] = S. cerevisiae deletion strains, locus YKL085W, strain MDH1 (second series), hits give low values
[41] = S. cerevisiae deletion strains, locus YKL085W, strain MDH1, hits give low values
[42] = S. cerevisiae deletion strains, locus YKL190W, strain CNB1, hits give low values
[43] = S. cerevisiae deletion strains, locus YKR001C, strain vps1, hits give low values
[44] = S. cerevisiae deletion strains, locus YLR039C, strain RIC1, hits give low values
[45] = S. cerevisiae deletion strains, locus YLR058C, strain SHM2, hits give low values
[46] = S. cerevisiae deletion strains, locus YLR102C, strain apc9, hits give low values
[47] = S. cerevisiae deletion strains, locus YLR262C, strain YPT6, hits give low values
[48] = S. cerevisiae deletion strains, locus YLR268W, strain sec22, hits give low values
[49] = S. cerevisiae deletion strains, locus YLR330W, strain CHS5, hits give low values
[50] = S. cerevisiae deletion strains, locus YLR342W, strain FKS1 (second series), hits give low values
[51] = S. cerevisiae deletion strains, locus YLR371W, strain rom2, hits give low values
[52] = S. cerevisiae deletion strains, locus YLR418C, strain cdc73, hits give low values
[53] = S. cerevisiae deletion strains, locus YML016C, strain PPZ1, hits give low values
[54] = S. cerevisiae deletion strains, locus YML032C, strain rad52, hits give low values
[55] = S. cerevisiae deletion strains, locus YML124C, strain tub3, hits give low values
[56] = S. cerevisiae deletion strains, locus YMR078C, strain ctf18, hits give low values
[57] = S. cerevisiae deletion strains, locus YMR223W, strain ubp8, hits give low values
[58] = S. cerevisiae deletion strains, locus YMR263W, strain SAP30, hits give low values
[59] = S. cerevisiae deletion strains, locus YMR307W, strain GAS1, hits give low values
[60] = S. cerevisiae deletion strains, locus YNL067W, strain RPL9B, hits give low values
[61] = S. cerevisiae deletion strains, locus YNL233W, strain BNI4, hits give low values
[62] = S. cerevisiae deletion strains, locus YNL250W, strain rad50, hits give low values
[63] = S. cerevisiae deletion strains, locus YNL271C, strain bni1, hits give low values
[64] = S. cerevisiae deletion strains, locus YNL298W, strain CLA4, hits give low values
[65] = S. cerevisiae deletion strains, locus YNL307C, strain MCK1, hits give low values
[66] = S. cerevisiae deletion strains, locus YNL322C, strain KRE1, hits give low values
[67] = S. cerevisiae deletion strains, locus YNR052C, strain pop2, hits give low values
[68] = S. cerevisiae deletion strains, locus YOL006C, strain TOP1, hits give low values
[69] = S. cerevisiae deletion strains, locus YOL012C, strain htz1
[70] = S. cerevisiae deletion strains, locus YOL147C, strain pex11, hits give low values
[71] = S. cerevisiae deletion strains, locus YOR061W, strain CKA2, hits give low values
[72] = S. cerevisiae deletion strains, locus YOR069W, strain VPS5, hits give low values
[73] = S. cerevisiae deletion strains, locus YOR136W, strain idh2, hits give low values
[74] = S. cerevisiae deletion strains, locus YOR144C, strain elg1, hits give low values
[75] = S. cerevisiae deletion strains, locus YOR184W, strain ser1, hits give low values
[76] = S. cerevisiae deletion strains, locus YOR316C, strain cot1, hits give low values
[77] = S. cerevisiae deletion strains, locus YPR119W, strain clb2, hits give low values
[78] = S. cerevisiae deletion strains, locus YPR141C, strain kar3, hits give low values
[79] = S. cerevisiae deletion strains, locus YPR163C, strain tif3, hits give low values
[80] = S. cerevisiae deletion strains, locus YPR167C, strain met16, hits give low values
[81] = S. cerevisiae deletion strains, strain wtn01, hits give low values

Measured: normalized growth

NCCCCC(N)C(=O)NC(Cc1ccc(O)cc1)C(=O)NC(CCCCN)C(=O)O (stereo not drawn) (H-Lys-Tyr-Lys-OH; configuration not given here)
inactive: [1] 1.01 | [2] 1 | [3] 1.01 | [4] 0.983 | [5] 1.01 | [6] 1.06 | [7] 1.02 | S. cerevisiae deletion strains, locus YDL134C, strain PPH21, hits give low values 1.01 | [8] 0.971 | [9] 0.984 | [10] 1.01 | S. cerevisiae deletion strains, locus YDR150W, strain NUM1, hits give low values 0.999 | [11] 1.04 | [12] 0.983 | [13] 1.01 | [14] 1 | [15] 0.996 | [16] 0.987 | [17] 0.985 | [18] 0.995 | [19] 0.988 | [20] 0.963 | [21] 1.01 | S. cerevisiae deletion strains, locus YGR078C, strain PAC10, hits give low values 1.04 | [22] 0.999 | [23] 1.05 | [24] 0.958 | [25] 0.996 | [26] 1 | [27] 0.982 | [28] 1.01 | [29] 0.984 | [30] 1.02 | [31] 0.948 | [32] 0.995 | [33] 1.07 | [34] 0.997 | [35] 1.02 | [36] 1.01 | [37] 0.996 | S. cerevisiae deletion strains, locus YJR075W, strain HOC1, hits give low values 1.1 | [38] 0.958 | [39] 0.987 | [40] 1.04 | [41] 1.04 | [42] 1.01 | [43] 0.979 | [44] 1.04 | [45] 0.999 | [46] 1 | [47] 1 | [48] 1.01 | [49] 0.987 | [50] 1.01 | [51] 0.983 | [52] 1.04 | [53] 1 | [54] 0.976 | [55] 0.99 | [56] 0.982 | [57] 0.981 | [58] 1.05 | [59] 1.07 | [60] 1.04 | S. cerevisiae deletion strains, locus YNL128W, strain TEP1, hits give low values 1.05 | S. cerevisiae deletion strains, locus YNL153C, strain GIM3, hits give low values 1.05 | [61] 1.04 | [62] 0.981 | [63] 0.99 | [64] 0.987 | [65] 0.993 | [66] 0.998 | [67] 0.99 | [68] 1.06 | [69] 0.771 | [70] 0.995 | [71] 1.01 | [72] 1 | [73] 0.998 | [74] 0.989 | [75] 0.966 | [76] 0.99 | S. cerevisiae deletion strains, locus YPL055C, strain LGE1, hits give low values 1.11 | S. cerevisiae deletion strains, locus YPL241C, strain CIN2, hits give low values 1 | [77] 0.998 | [78] 1 | [79] 0.982 | [80] 0.997 | [81] 1.03 | S. cerevisiae strains, strain wild type, hits give low values 1.01

NC(N)=NCCCC(NC(=O)C(N)Cc1ccc(O)cc1)C(=O)O (configuration not stated)
active: [2] 1.25 [resistant]
inactive: [1] 1.03 | [3] 0.998 | [4] 0.969 | [5] 1.04 | [6] 1.03 | [7] 0.989 | [8] 0.962 | [9] 0.994 | [10] 0.989 | [11] 1.02 | [12] 0.991 | [13] 0.989 | [14] 0.987 | [15] 0.988 | [16] 0.971 | [17] 0.99 | [18] 1.01 | [19] 1 | [20] 0.981 | [21] 0.997 | [22] 1 | [23] 1.05 | [24] 1.23 | [25] 0.994 | [26] 0.968 | [27] 0.985 | [28] 0.99 | [29] 0.981 | [30] 1.01 | [31] 0.924 | S. cerevisiae deletion strains, locus YIL125W, strain kgd1, hits give low values 0.995 | [32] 0.996 | [33] 0.988 | [34] 0.992 | [35] 0.989 | [36] 0.99 | [37] 1.08 | [38] 0.938 | [39] 0.968 | [40] 0.988 | [41] 0.988 | [42] 0.993 | [43] 0.982 | [44] 1 | [45] 0.991 | [46] 0.972 | [47] 1 | [48] 0.97 | [49] 0.988 | [50] 1.05 | [51] 0.99 | [52] 1.07 | [53] 0.992 | [54] 0.996 | [55] 0.995 | [56] 0.997 | [57] 1.03 | [58] 0.983 | [59] 1.31 | [60] 0.968 | [61] 1 | [62] 0.951 | [63] 1 | [64] 0.995 | [65] 0.985 | [66] 1 | [67] 0.976 | [68] 1.04 | [69] 1.32 | [70] 0.991 | [71] 0.988 | [72] 0.989 | [73] 0.978 | [74] 0.995 | [75] 0.984 | [76] 0.979 | [77] 0.988 | [78] 0.969 | [79] 1 | [80] 0.997 | [81] 0.964
